Data on 21 compounds can be found in the supplement of paper PMC9492666.

Counter-ions that a name gives are not always drawn.
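Also: viability read by CCK-8 kit in 96-well plates, part of a combination screen pairing lipid-metabolism-targeting compounds with erastin.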

This experiment relates to MDA-MB-231. Kind of experiment: relative cell viability, compound + erastin, vs DMSO (fraction of DMSO control); higher = less growth inhibition. The following applies: 72 h.
For the compound `CCCCCCCCCCOc1ccc(C(=O)Nc2cc(C(=O)NCCCC)ccc2SC)cc1` + CCOc1ccccc1-n1c(C(C)N2CCN(C(=O)COc3ccc(Cl)cc3)CC2)nc2ccccc2c1=O [erastin], the relative cell viability is 0.845.

Consider `O=C(NNc1ccccc1)c1ccncc1` [PluriSln 1] + CCOc1ccccc1-n1c(C(C)N2CCN(C(=O)COc3ccc(Cl)cc3)CC2)nc2ccccc2c1=O [erastin], for which the relative cell viability was 0.696.

Take `COc1cc(F)c(C(C)C)cc1-c1ccc(C(F)(F)F)cc1CN1C(=O)O[C@H](c2cc(C(F)(F)F)cc(C(F)(F)F)c2)[C@@H]1C` [Anacetrapib] + CCOc1ccccc1-n1c(C(C)N2CCN(C(=O)COc3ccc(Cl)cc3)CC2)nc2ccccc2c1=O [erastin]: the relative cell viability was 0.639.

On to `O=C1/C(=C/c2cccs2)CC/C1=C\c1cccs1` + CCOc1ccccc1-n1c(C(C)N2CCN(C(=O)COc3ccc(Cl)cc3)CC2)nc2ccccc2c1=O [erastin], for which the relative cell viability stood at 0.658.

As for `Cc1cc(SCc2sc(-c3ccc(C(F)(F)F)cc3)nc2C)ccc1OCC(=O)O` + CCOc1ccccc1-n1c(C(C)N2CCN(C(=O)COc3ccc(Cl)cc3)CC2)nc2ccccc2c1=O [erastin], the relative cell viability turned out to be 0.558.

As for `CN(CCOc1ccc(CC2SC(=O)NC2=O)cc1)c1ccccn1` (stereo unspecified) [Rosiglitazone] + CCOc1ccccc1-n1c(C(C)N2CCN(C(=O)COc3ccc(Cl)cc3)CC2)nc2ccccc2c1=O [erastin], the relative cell viability was 0.697.

Regarding `Cc1coc2c1C(=O)C(=O)c1c-2ccc2c(C)cccc12` [Tanshinone I] + CCOc1ccccc1-n1c(C(C)N2CCN(C(=O)COc3ccc(Cl)cc3)CC2)nc2ccccc2c1=O [erastin], the relative cell viability amounted to 0.396.

Turning to `O=C(CCCCc1ccc2c(c1)OCO2)N1CCCCC1` + CCOc1ccccc1-n1c(C(C)N2CCN(C(=O)COc3ccc(Cl)cc3)CC2)nc2ccccc2c1=O [erastin], the relative cell viability is 0.35.

Turning to `O=C(O)c1c[nH]c2cc(Cl)c(-c3ccc(C4(O)CCC4)cc3)cc12` + CCOc1ccccc1-n1c(C(C)N2CCN(C(=O)COc3ccc(Cl)cc3)CC2)nc2ccccc2c1=O [erastin], the relative cell viability came to 0.677.

For the compound `CC(C)(Oc1ccc(C(=O)c2ccc(Cl)cc2)cc1)C(=O)O` [Choline Fenofibrate] + CCOc1ccccc1-n1c(C(C)N2CCN(C(=O)COc3ccc(Cl)cc3)CC2)nc2ccccc2c1=O [erastin], the relative cell viability amounted to 0.662.

For the compound `Cc1ccc(Oc2nc3cc(-c4ccc(-c5ccccc5)cc4)c(Cl)cc3[nH]2)cc1C(=O)O` + CCOc1ccccc1-n1c(C(C)N2CCN(C(=O)COc3ccc(Cl)cc3)CC2)nc2ccccc2c1=O [erastin], the relative cell viability turned out to be 0.629.

In the case of `O=C(O)CCCc1cc2cc(Cl)ccc2n1S(=O)(=O)c1ccc2ncsc2c1` [Lanifibranor] + CCOc1ccccc1-n1c(C(C)N2CCN(C(=O)COc3ccc(Cl)cc3)CC2)nc2ccccc2c1=O [erastin], the relative cell viability stood at 0.886.

Take `Oc1ccc(/C=C/c2cc(O)cc(O)c2)cc1` [Resveratrol] + CCOc1ccccc1-n1c(C(C)N2CCN(C(=O)COc3ccc(Cl)cc3)CC2)nc2ccccc2c1=O [erastin]: the relative cell viability was 0.853.

`CN(C)C(=N)NC(=N)N` [Metformin hydrochloride] + CCOc1ccccc1-n1c(C(C)N2CCN(C(=O)COc3ccc(Cl)cc3)CC2)nc2ccccc2c1=O [erastin]: the relative cell viability stood at 1.03.

Take `Cc1nc2ccc(C(=O)N3CCC4(CC3)CC(=O)c3c(cnn3C(C)C)C4)cc2[nH]1` + CCOc1ccccc1-n1c(C(C)N2CCN(C(=O)COc3ccc(Cl)cc3)CC2)nc2ccccc2c1=O [erastin]: the relative cell viability is 0.733.

As to `O=C1C(SCCO)=C(SCCO)C(=O)c2ccccc21` + CCOc1ccccc1-n1c(C(C)N2CCN(C(=O)COc3ccc(Cl)cc3)CC2)nc2ccccc2c1=O [erastin], the relative cell viability worked out at 0.851.

Consider `CCc1c(C(=O)C(N)=O)c2c(OCC(=O)O)cccc2n1Cc1ccccc1` [Varespladib] + CCOc1ccccc1-n1c(C(C)N2CCN(C(=O)COc3ccc(Cl)cc3)CC2)nc2ccccc2c1=O [erastin], for which the relative cell viability was 0.652.

As to `COCCNC(=O)Nc1ccc2nc(-c3cccs3)c(-c3cccs3)nc2c1` [Ac-CoA Synthase Inhibitor1] + CCOc1ccccc1-n1c(C(C)N2CCN(C(=O)COc3ccc(Cl)cc3)CC2)nc2ccccc2c1=O [erastin], the relative cell viability is 0.669.

With `NC(=O)c1ncn([C@@H]2O[C@H](CO)[C@@H](O)[C@H]2O)c1N` [AICAR (Acadesine)] + CCOc1ccccc1-n1c(C(C)N2CCN(C(=O)COc3ccc(Cl)cc3)CC2)nc2ccccc2c1=O [erastin], the relative cell viability is 0.973.

Regarding `Cc1c(C(=O)NN2CCOCC2)nn(-c2ccc(Cl)cc2Cl)c1-c1ccc(I)cc1` + CCOc1ccccc1-n1c(C(C)N2CCN(C(=O)COc3ccc(Cl)cc3)CC2)nc2ccccc2c1=O [erastin], the relative cell viability was determined as 0.325.

Regarding `Nc1ncnc2c1ncn2C1OC(COP(=O)(O)O)C(O)C1O` (stereo unspecified) [Adenosine 5'-monophosphate monohydrate] + CCOc1ccccc1-n1c(C(C)N2CCN(C(=O)COc3ccc(Cl)cc3)CC2)nc2ccccc2c1=O [erastin], the relative cell viability was 1.07.
